Where “and” joins values, the source holds several entries; their conditions need not be identical. Equal entries are not always repeated. Inconclusive results are not listed. Where a structure was tested more than once in an assay, its records may differ in their call. Calls of active or inactive are those of the source. Rule for the calls, unless noted: active = hit-call score of the fitted dose curve at least 0.9, where 1 is the maximum; inconclusive = response in the unintended direction; inactive = score below 0.9.
Columns and labels:
[1] = system: Thyroperoxidase (TPO), gene 54314; assay: CCTE_Simmons_AUR_rTPO: CCTE's Amplex UltraRed Assay for Thyroperoxidase (TPO) Inhibition, Simmons Lab (AID 2283662);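 for AC50: potency for loss of signal meaning inhibition of peroxidase activity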
Summary of the method: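 Cell-free peroxidase activity assay using rat thyroid gland microsomes with excess H2O2 (300 uM) and 25 uM Amplex UltraRed. Compounds tested from 5 nM to 87.5 uM; fluorescence measured after 30 min at 37C, analysed relative to DMSO baseline.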

[2] = CCTE_Simmons_CellTiterGLO_HEK293T: Viability Assessment in CCTE's Assays for Thyroperoxidase (TPO) Inhibition, Simmons Lab (AID 2283665);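 for AC50: cells exposed to compound for 24 h before readout; actives reduce ATP signal below DMSO vehicle meaning cytotoxicity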
Summary of the method: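 Luminescent ATP readout (CellTiter-Glo, 20 min at room temperature) after 24 hr exposure of HEK293T cells to 5 nM–87.5 uM final compound; signal loss relative to DMSO vehicle indicated cytotoxicity; dichlone titrated as positive control.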

[3] = Tanguay_ZF_120hpf_BRAI_legacy: (Legacy) Oregon State University Tanguay Lab 120 Hour Post-fertilization zebrafish Assay for Brain Malformation (AID 2283641)
Summary of the method: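 Read-out: binary brain morphology call at 120 hpf (brightfield), fitted in gain-of-signal direction vs DMSO. Wild-type Tropical 5D embryos, static exposure, 28C, 0.64% DMSO final; 5uM trimethyltin chloride as positive control.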

[4] = Tanguay_ZF_120hpf_SOMI_legacy: (Legacy) Oregon State University Tanguay Lab 120 Hour Post-fertilization zebrafish Assay for Somite Malformation (AID 2283647)
Summary of the method: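 Binary brightfield scoring of somite defects at 120 hpf in 5D wild-type larvae; one dechorionated embryo per well, static exposure from 6 hpf, 28C, sealed and dark. Final DMSO 0.64%; trimethyltin chloride 5uM positive control.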

[5] = Tanguay_ZF_120hpf_PFIN_legacy: (Legacy) Oregon State University Tanguay Lab 120 Hour Post-fertilization zebrafish Assay for Pectoral Fin Malformation (AID 2283648);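 note: each larva judged yes or no for fin defect by brightfield with dead larvae skipped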
Summary of the method: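 Scoring of pectoral fin malformation was binary, made at 120 hpf on larvae exposed statically from 6 hpf after enzymatic chorion removal. Activity was fitted upward relative to DMSO controls at 0.64% (vol/vol).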

[6] = Tanguay_ZF_120hpf_CFIN_legacy: (Legacy) Oregon State University Tanguay Lab 120 Hour Post-fertilization zebrafish Assay for Caudal Fin Malformation (AID 2283649)
Summary of the method: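 Dechorionated 5D wild-type zebrafish, static exposure 6–120 hpf, 28C, sealed and dark, 0.64% v/v DMSO final. Binary fin-malformation call at 120 hpf, brightfield; gain of signal vs DMSO baseline.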

[7] = Tanguay_ZF_120hpf_PIG_legacy: (Legacy) Oregon State University Tanguay Lab 120 Hour Post-fertilization zebrafish Assay for Pigmentation Malformation (AID 2283650)
Summary of the method: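 Endpoint is incidence of abnormal pigmentation at 120 hpf in dechorionated 5D zebrafish exposed singly from 6 hpf at 28C, DMSO vehicle at 0.64%. Embryos dying by 24 or 120 hpf are excluded from scoring.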

[8] = Tanguay_ZF_120hpf_CIRC_legacy: (Legacy) Oregon State University Tanguay Lab 120 Hour Post-fertilization zebrafish Assay for Circulatory Malformation (AID 2283651)
Summary of the method: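 Static exposure, 6–120 hpf, 28C, sealed and dark; one dechorionated 5D embryo/well; DMSO 0.64% v/v final. Binary circulation endpoint by brightfield; dead embryos not scored.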

[9] = Tanguay_ZF_120hpf_SWIM_legacy: (Legacy) Oregon State University Tanguay Lab 120 Hour Post-fertilization zebrafish Assay for Swim Bladder Malformation (AID 2283654);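 note: swim bladder malformation in each larva scored yes or no under brightfield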
Summary of the method: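 Static waterborne exposure of single dechorionated Tropical 5D zebrafish embryos, 6–120 hpf, 28C, 0.64% DMSO final. Read-out: swim bladder malformation, present/absent, relative to DMSO negative control; trimethyltin chloride 5uM served as positive control.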

[10] = Tanguay_ZF_120hpf_TRUN_legacy: (Legacy) Oregon State University Tanguay Lab 120 Hour Post-fertilization zebrafish Assay for Truncated Body (AID 2283655)
Summary of the method: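 Whole-embryo zebrafish screen: dechorionated 5D embryos, static exposure 6–120 hpf, 28C, sealed foil-covered plates, 0.64% DMSO. Binary truncation call; gain of signal versus DMSO baseline.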

[11] = Tanguay_ZF_120hpf_NC_legacy: (Legacy) Oregon State University Tanguay Lab 120 Hour Post-fertilization zebrafish Assay for Notochord and Tail Malformation (AID 2283656)
Summary of the method: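 Binary notochord-distortion calls, made by brightfield inspection, form the read-out; activity is fitted in the positive direction against DMSO. Exposure ran statically from 6 to 120 hpf at 28C with 0.64% DMSO.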

[12] = Tanguay_ZF_120hpf_TR_legacy: (Legacy) Oregon State University Tanguay Lab 120 Hour Post-fertilization zebrafish Assay for Touch Response (AID 2283667)
Summary of the method: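 Readout is presence or absence of touch response in 120 hpf zebrafish larvae, assessed by brightfield observation after continuous static exposure at 28C. Final vehicle was 0.64% (vol/vol) DMSO.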

[13] = Tanguay_ZF_120hpf_ActivityScore_legacy: (Legacy) Oregon State University Tanguay Lab 120 Hour Post-fertilization zebrafish Assay Score for Activity (AID 2283742);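 for AC50: dechorionated Tropical 5D wild-type zebrafish embryos held singly per well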
Summary of the method: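 In this whole-embryo screen, dechorionated zebrafish were exposed from 6 hpf until 120 hpf at 28C under a 0.64% DMSO vehicle. Developmental malformations and death were recorded by brightfield microscopy as binary endpoints.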

[14] = CCTE_Padilla_ZF_144hpf_TERATOSCORE: (Legacy) CCTE's 144 Hour Post-fertilization zebrafish Assay Teratoscore, Padilla Lab (AID 2283679; active = hit-call score of the fitted dose curve at least 0.9, where 1 is the maximum; inactive = score below 0.9;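 note: zebrafish embryos with chorions exposed by immersion from 6-8 hpf to 5 dpf with daily renewal; teratogenicity score from eye scoring of death hatching and malformations at 144 hpf; higher score means more developmental defects relative to DMSO baseline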)
Summary of the method: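 Larvae scored by eye at 144 hpf for death, hatching and malformations after a day in clean Hanks'. Before that, daily-renewed exposure at 80 uM (0.4% DMSO, 26C) from roughly 6-8 hpf through 5 dpf, 4 embryos per chemical.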

[15] = CEETOX_H295R_MTT_cell_viability: Viability Assessment in the CeeTox HT-H295R MTT Assay (AID 2283718; active = hit-call score of the fitted dose curve at least 0.9, where 1 is the maximum; inactive = score below 0.9)
Summary of the method: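 H295R cells prestimulated 48 h with 10 uM forskolin, then exposed 48 h to test chemical (0.1% DMSO final). Viability by MTT (0.5 mg/ml, 4 h, 37 C), absorbance 570/650 nm; percent change versus DMSO, bidirectional fit.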

[16] = system: zebrafish Androgen Receptor (AR), gene 100005148; assay: ATG_zfAR_XSP1: Attagene TRANS-FACTORIAL Multi-Species (XSP1) HepG2 Assay for zebrafish Androgen Receptor (AR) (AID 2283771)
Summary of the method: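 Gain-of-signal versus DMSO was measured as reporter transcripts quantified by RT-PCR, fluorescent labelling and capillary electrophoresis after 24 h chemical exposure. The cells were HepG2 expressing a chimeric zebrafish AR-GAL4, co-stimulated with 3 nM 6-alpha-fluorotestosterone.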

[17] = target: zebrafish Estrogen Receptor (ESR1), esr1 (gene 259252) (UniProt P57717); assay: ATG_zfER1_XSP1: Attagene TRANS-FACTORIAL Multi-Species (XSP1) HepG2 Assay for zebrafish Estrogen Receptor (ESR1) (AID 2283772)
zebrafish Estrogen Receptor (ESR1), esr1 (gene 259252), sequence (P57717 whole entry, looked up, the tested form may be a part): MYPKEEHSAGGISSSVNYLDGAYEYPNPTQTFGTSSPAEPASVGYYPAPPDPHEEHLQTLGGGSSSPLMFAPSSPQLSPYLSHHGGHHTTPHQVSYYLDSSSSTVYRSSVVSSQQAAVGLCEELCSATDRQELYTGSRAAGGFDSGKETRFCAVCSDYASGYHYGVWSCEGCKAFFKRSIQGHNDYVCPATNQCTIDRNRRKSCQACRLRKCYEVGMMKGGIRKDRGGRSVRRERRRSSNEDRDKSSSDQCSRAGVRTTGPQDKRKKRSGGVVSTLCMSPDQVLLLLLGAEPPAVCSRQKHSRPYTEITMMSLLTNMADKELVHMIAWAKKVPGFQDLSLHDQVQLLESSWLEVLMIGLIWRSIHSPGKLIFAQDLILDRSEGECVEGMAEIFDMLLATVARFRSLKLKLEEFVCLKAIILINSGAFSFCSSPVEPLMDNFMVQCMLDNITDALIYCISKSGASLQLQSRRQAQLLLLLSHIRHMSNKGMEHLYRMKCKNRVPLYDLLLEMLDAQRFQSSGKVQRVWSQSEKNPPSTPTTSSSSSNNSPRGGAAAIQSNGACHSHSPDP
Summary of the method: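 Readout: fluorescent reporter mRNA, RT-PCR plus FAM labelling, HpaI digest, capillary electrophoresis; gain-of-signal fit vs DMSO. HepG2, transient multi-reporter TRANS (NR-GAL4 chimera), 24 h chemical exposure, 3 nM 6-alpha-fluorotestosterone co-added.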

[18] = STM_H9_OrnithineISnorm_perc: Stemina devTOX quickPredict H9 human embryonic stem cell (hESC)-based Assay for Ornithine (ORN) Metabolite Biomarker, Normalized (AID 2283712; active = hit-call score of the fitted dose curve at least 0.9, where 1 is the maximum; inactive = score below 0.9;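 note: ornithine released into spent medium during last day measured by mass spectrometry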)
Summary of the method: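 UPLC-HRMS readout: endogenous ornithine EIC area / 13C-ORN internal standard, then % of 0.1% DMSO median. H9 hESCs (pluripotent), 72h exposure, re-dosed with fresh media q24h; last 24-h spent media, deproteinized in 40% acetonitrile.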

[19] = STM_H9_CystineISnorm_perc: Stemina devTOX quickPredict H9 human embryonic stem cell (hESC)-based Assay for Cystine (CYSS) Metabolite Biomarker, Normalized (AID 2283713; active = hit-call score of the fitted dose curve at least 0.9, where 1 is the maximum; inactive = score below 0.9)
Summary of the method: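 UPLC-HRMS read-out: endogenous cystine peak area in spent medium, normalized to isotope-labeled internal standard and to median of 0.1% DMSO controls. Pluripotent H9 cells, 72h exposure, daily medium/compound replenishment; medium from last 24h sampled.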

[20] = STM_H9_OrnCyssISnorm_ratio: Stemina devTOX quickPredict H9 human embryonic stem cell (hESC)-based Assay for Ornithine (ORN):Cystine (CYSS) Ratio (AID 2283714)
Summary of the method: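 H9 hESC, 72h, q24h re-dose; last-day media → acetonitrile deproteinization → UPLC-HRMS. ORN:CYSS ratio from isotope-normalized EIC areas, vs 0.1% DMSO; MTX references on each plate.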

Measured: AC50

[O-]/[N+](=N\O)c1ccccc1
inactive: [1] | [2]

C=C(C)C(N)=O
inactive: [3] | [4] | [5] | [6] | [7] | [8] | [9] | [10] | [11] | [12] | [13]

CCCCCCCCCCCCOCCOS(=O)(=O)O
active: [1] 50.8 µM | [2] 78.3 µM

Cc1cccc(O)c1
active: [1] 19.6 µM
inactive: [2]

c1ccc2scnc2c1
active: [1] 56 µM and 16.7 µM
inactive: [2]

CCCCC/C=C\C=C\C(=O)OCC
active: [1] 38.6 µM | [2] 88.6 µM

O=C1OC2(c3ccc(O)cc3Oc3cc(O)ccc32)c2ccccc21
active: [1] 10.2 µM
inactive: [2]

O=Cc1ccccc1O
inactive: [1]

CC/C(=C(\c1ccccc1)c1ccc(OCCN(C)C)cc1)c1ccccc1
inactive: [4] | [5] | [6] | [7] | [8] | [9] | [10] | [11] | [1] | [12] | [15] | [13] | [16] | [17]
active: [1] 24.2 µM | [2] 8.72 µM and 6.64 µM | [14] 1.43 µM and 1.58 µM | [13] 31.1 µM

CCCc1ccc(N)cc1
inactive: [2]
active: [1] 0.0301 µM

NC(N)=S
inactive: [2]
active: [1] 19.1 µM and 12.3 µM

O=c1cc(-c2ccc(O)cc2)oc2cc(O)cc(O)c12
active: [1] 4.81 µM
inactive: [2]

COC(=O)c1ccc(C(=O)OC)cc1
active: [3] 44.4 µM | [9] 12.3 µM | [14] 4.57 µM | [13] 77.4 µM
not listed: [1] | [2] | [7] | [12] | [16] | [17]
inactive: all other assays above

COc1ccccc1O
active: [1] 21.7 µM
inactive: [2]

C#C[C@]1(O)CC[C@H]2[C@@H]3CCc4cc(O)ccc4[C@H]3CC[C@@]21C
active: [1] 9.38 µM | [2] 37.5 µM | [14] 5.77 µM | [17] 0.000281 µM
not listed: [16] | [18] | [19] | [20]
inactive: all other assays above

CCCCOCCOCCO
inactive: [3] | [4] | [5] | [6] | [7] | [8] | [9] | [10] | [11] | [12] | [13]

CN(C)C(=O)Nc1ccccc1
active: [1] 43.8 µM

CC(=O)Nc1cc(S(=O)(=O)O)cc2cc(S(=O)(=O)O)c(N=Nc3ccccc3)c(O)c12
active: [1] 40.8 µM | [2] 17.3 µM

CC1=CCC(=C(C)C)CC1
inactive: [1]

O=c1cc[nH]cc1
inactive: [1]

O=C(O)C1=NN(c2ccc(S(=O)(=O)O)cc2)C(=O)C1
active: [1] 36.4 µM

O=C(c1ccc(OCCN2CCCCC2)cc1)c1c(-c2ccc(O)cc2)sc2cc(O)ccc12
active: [2] 20 µM | [14] 86.8 µM
inactive: [4] | [5] | [6] | [8] | [10] | [11] | [1] | [15] | [13]

CCCCCCCCOC(=O)c1ccc(O)cc1
active: [1] 52.8 µM | [2] 24.4 µM

CN1CCc2cccc3c2[C@H]1Cc1ccc(O)c(O)c1-3
active: [1] 0.522 µM | [2] 14.4 µM

C[C@]12CC[C@@H]3c4ccc(O)cc4CC[C@H]3[C@@H]1CC[C@@H]2O
active: [1] 4.86 µM | [14] 12 µM
not listed: [5] | [16] | [17] | [18] | [19] | [20]
inactive: all other assays above

CCCCCCCCCCCCS
active: [1] 7.49 µM | [2] 83.5 µM

CCC(C)(C)C1CCC(=O)CC1
inactive: [2]
active: [1] 39.3 µM

O=C(O)c1ccccc1O
active: [19] 1490 µM

From PubChem BioAssay (EPA / NIEHS)
